The source of these data is PubChem BioAssay AID745 (Emory University Molecular Libraries Screening Center, 2007).

Among all 33,000 compounds or so, about 40 (0.1%) were called active. Shown is part of a subset that was picked to be rich in actives. A number with no mark means an inactive call. No stated cut-off is given here; in the data, active means z-score below about -3; inactive means the rest.

A short description of this assay: inhibitors of measles virus growth in cells, primary screen, measles RdRp inhibitor project, cell-based, single point, HTS (AID 745). The note with it: infected Vero cells, GFP fluorescence, 64 h; stronger effect = lower value.
Consider `O=C(Cc1c(C(=O)O)[nH]c2ccc(Cl)cc12)NCc1ccc2c(c1)OCO2`, for which the z-score is 1.5.
Turning to `CCOc1ccc(C(=O)Nc2cccc(-c3nc4cc(C)ccc4o3)c2)cc1Br`, the z-score was -0.49.
Turning to `Cc1ccc(C(=O)Nc2ccc(Br)cn2)cc1C`, the z-score was -0.15.
In the case of `N=C1N=C(N)C(Cc2ccccc2)S1` (stereo unspecified), the z-score is -0.59.
For the compound `COc1ccc(Cl)cc1NC(=O)CSc1nc2cc(OC)c(OC)cc2c2nc(C)nn12`, the z-score is -0.11.
For the compound `CC1(C)CC(=O)C2=C(C1)OC1=C(C(=O)CC(C)(C)C1)C2c1ccccc1C(=O)O`, the z-score is 0.12.
Take `COc1ccc(OC)c(C=Nc2oc(-c3ccccc3)c(-c3ccccc3)c2C#N)c1`: the z-score was -1.
In the case of `COc1cc(NC(=O)c2noc3c2CCCCC3)c(OC)cc1Cl` it was -0.93; in that of `S=c1[nH]c(-c2ccc(Cl)cc2)cn1-c1cccc(Cl)c1`, -0.55.
In the case of `O=P(Cc1cccc(CP(=O)(c2ccccc2)c2ccccc2)n1)(c1ccccc1)c1ccccc1`, the z-score is -1.8.
Regarding `Cc1cccc(NC(=O)c2cc3c(=O)n4cccc(C)c4nc3s2)c1`, the z-score was -1.13.
In the case of `Cc1ccccc1C(=O)Nc1cccc(F)c1` it was 1.39; in that of `C=CCC1(C#N)C(=S)NC(c2ccccc2)=C(C(=O)OCC)C1c1cccnc1` (stereo unspecified), 1.37; in that of `CCCCCCn1c(SCC(=O)c2ccccc2)nc2c1c(=O)[nH]c(=O)n2C`, -0.58.
Take `Nc1nnc2c(n1)-c1ccccc1C2=O`: the z-score is 0.84.
`O=C(COC(=O)c1ccc(N2C(=O)c3ccccc3C2=O)cc1)c1ccc(Cl)cc1`: the z-score is -1.36.
For `O=S1(=O)N=C(N2CCCCC2)c2ccccc21`, the z-score is 2.63.
On to `C=CCN1C(=O)c2ccccc2Sc2ccc(C(=O)NCCOC)cc21`, for which the z-score was 1.28.
For the compound `CC(=O)NC1=NN(C(C)=O)C(c2ccc3c(c2)OCO3)S1` (stereo unspecified), the z-score is -0.09.
Take `Cc1ccc(-n2c(SCC(=O)OCc3ccccc3)nc3c(c2=O)SCC3)cc1`: the z-score was -1.
In the case of `COc1cc(C2CC(=O)c3cnc(NC(C)=O)nc3C2)cc(OC)c1OC` (stereo unspecified), the z-score is 1.22.
In the case of `CCOC(=O)c1cnc2ccc(Cl)cc2c1Nc1ccc2c(c1)OCCO2` it was -0.29.
As for `N#Cc1c(NC(=O)CCCC(=O)O)sc2c1CCCC2`, the z-score is -0.15.
As for `O=S(=O)(c1ccccc1)N1CCN(C2CC3CCC2C3)CC1` (stereo unspecified), the z-score was -0.28.
Regarding `COc1cccc(NC(=O)Cn2cc(C(=O)C(F)(F)F)c3ccccc32)c1`, the z-score was -0.44.
Consider `COc1ccc(-n2cnc3cc(C(=O)NC4CCCC4)ccc32)cc1`, for which the z-score is -0.86.
In the case of `Cc1ccc(NCc2ccccc2CO)cc1` it was -0.53; in that of `Cc1cc(C)cc(NC(=O)C(C)N(c2ccccc2)S(C)(=O)=O)c1` (stereo unspecified), 0.11; in that of `Cc1cc(C)cc(NC(=O)c2cnn3c(C(F)(F)F)cc(-c4ccco4)nc23)c1`, 0.42.
`Cc1cc(C(=O)NCCCN=C2NS(=O)(=O)c3ccccc32)c2ccccc2n1`: the z-score is 1.11.
For the compound `COc1cc(NS(=O)(=O)c2ccc(NC(=O)CN3C(=O)c4ccccc4C3=O)cc2)ncn1`, the z-score was -0.53.
As for `CC1=C(C(=O)N2CCOCC2)C(c2cccc(Cl)c2)C2=C(CCCC2=O)N1` (stereo unspecified), the z-score is 0.7.
For `O=C(Nc1ncnc2sc3c(c12)CCCC3)c1ccccc1`, the z-score was 0.41.
For the compound `CCOCCOC(=O)C1=C(C)NC(=O)NC1c1cccc([N+](=O)[O-])c1` (stereo unspecified), the z-score was 4.15.
Regarding `Cc1ccc(C)c(OCCc2c(C)n[nH]c2C)c1`, the z-score is 0.
As to `COC(=O)c1c(NC(=O)Cn2cnc([N+](=O)[O-])n2)sc2c1CCCC2`, the z-score was -0.06.
With `CCn1cc(C(=O)NCCCN2CCCCCC2)c2cc(OC)c(OC)cc2c1=O`, the z-score is -0.6.
For `CC(=O)N1CCc2cc(Br)cc(S(=O)(=O)NCCCN3CCCCCC3)c21`, the z-score was 0.64.
Take `Cc1ccc(C(=O)CC2(O)C(=O)N(C(C)C)c3ccccc32)c(C)c1` (stereo unspecified): the z-score is -0.29.
For the compound `CCCc1n(CC(O)COc2cccc(Cl)c2)c2ccccc2[n+]1C` (stereo unspecified), the z-score was 0.55.
`COC(=O)c1c(NC(=O)c2ccc(S(=O)(=O)N3CC(C)CC(C)C3)cc2)sc2c1CC(C)(C)NC2(C)C` (stereo unspecified): the z-score is -0.34.
As for `C=CCOc1ccc(NC(=O)C(=O)NC(C)c2ccccc2)cc1` (stereo unspecified), the z-score is 0.77.
As for `Cc1ccc(C2NC(=O)c3c(sc4c3CCCC4)N2)c(O)c1` (stereo unspecified), the z-score is -1.13.
Regarding `Cc1cccc(NC(N)=Nc2nc(CSc3ccc(Cl)cc3)cc(=O)[nH]2)c1`, the z-score is 0.03.
Turning to `CCCn1c(C(C)NC(=O)C(C)(C)C)nc2ccccc21` (stereo unspecified), the z-score is -0.58.
`CC(C)CC(=O)N1CCN(Cc2cccc(Cl)c2)CC1`: the z-score is -4 (active).
In the case of `O=C(O)CCNC(=O)Cn1cnc2sc3c(c2c1=O)CCCC3`, the z-score was 1.62.
Consider `COc1ccc(C=NCCC2(c3ccc(OC)cc3)CCOC(C)(C)C2)cc1` (stereo unspecified), for which the z-score was -0.17.
In the case of `COc1ccc2c(c1)c(C(=O)CNc1nc(C)c(C)s1)c(C)n2C`, the z-score was -1.
In the case of `CCOc1ccc(C(=O)Nc2ccc3nn(-c4ccc(OC)cc4)nc3c2)cc1Cl`, the z-score was 0.27.
As for `COC(=O)c1ccccc1Oc1c(F)c(F)nc(NCCO)c1F`, the z-score was -0.51.
For the compound `COc1ccc(C2Nc3ccccc3C(=O)N2c2ccc(Cl)cc2)cc1COc1ccccn1` (stereo unspecified), the z-score is 0.19.
As for `CCCCNC(=O)c1cnn2c(C)c(Cc3ccccc3)c(C)nc12`, the figure is -0.18; as for `Cc1ccc(-c2cc3nc(C)cc(C(F)(F)F)n3n2)cc1`, -0.75; as for `Cc1cc(Cl)ccc1OC1C(=O)N(c2cccc([N+](=O)[O-])c2)C1c1ccccc1Cl` (stereo unspecified), -0.08.
`CCOc1ccc(Nc2cc(C(=O)NCCN3CCCC3)c3ccccc3n2)cc1`: the z-score was -0.89.
As to `Cn1c(=O)c(=O)n(C)c2cc(S(=O)(=O)N3CCCc4ccccc43)ccc21`, the z-score was -0.1.
For the compound `CN(C(=O)CCn1c(=S)oc2ccccc21)C1CCCCC1`, the z-score was -2.69.
With `O=C(O)c1ccc(-n2cnnn2)cc1`, the z-score was 1.04.
For `CCOc1ccccc1NC(=O)c1sc2ncnc(N3CCCCC3C)c2c1C` (stereo unspecified), the z-score is 1.12.
In the case of `O=C(Nc1c(C(=O)N2CCC(Cc3ccccc3)CC2)cnn1-c1ccccc1)c1ccc(Br)cc1` it was 0.43; in that of `C=CCOC(=O)C1=C(C)N=C2SCCC(=O)N2C1c1ccc(Br)cc1` (stereo unspecified), -1.08.
`Cc1ccc(CNC(=O)CCSCc2cccc(Cl)c2)cc1`: the z-score is -0.79.
As for `Cc1ccc(S(=O)(=O)C2(C(=O)N(C)Cc3ccccc3)CC2)cc1`, the figure is 0.74.
As to `Cc1noc(NS(=O)(=O)c2ccc(NC(=O)c3cccc(Br)c3)cc2)c1C`, the z-score was 0.43.
For `Cc1ccc(Sc2c(C)nn(C(C)(C)C)c2OC(=O)C2CCCC2)cc1`, the z-score was -0.01.
Turning to `CC(=O)c1cccc(NC(=O)c2ccccc2C(=O)O)c1`, the z-score is -0.2.
In the case of `Cc1cc(C)cc(-n2nc3c(c2NC(=O)CCCCl)CSC3)c1`, the z-score was -0.91.
With `Cc1ccc(S(=O)(=O)N2N=C(c3ccccc3)CC2c2ccccc2Cl)cc1` (stereo unspecified), the z-score is 0.52.
On to `COc1ccc(C2C(C(=O)Nc3ccc(Br)cc3C)c3ccccc3C(=O)N2C)cc1` (stereo unspecified), for which the z-score was -0.56.
As for `Cc1ccccc1NCc1cccc([N+](=O)[O-])c1`, the z-score was 0.03.
On to `COc1cccc(C(=O)Nc2ccc3nc(N4CCCCC4)cc(C)c3c2)c1`, for which the z-score was -0.1.
Turning to `CSCCC1(C(=O)O)NC(c2cc(I)ccc2O)C2C(=O)N(Cc3ccccc3)C(=O)C21` (stereo unspecified), the z-score was -0.74.
Turning to `CCOc1ccccc1N(C)C(=O)C1c2cc(OC)c(OC)cc2C(=O)N(C)C1c1cccnc1` (stereo unspecified), the z-score is 1.17.
Turning to `COc1ccc(C2/C(=C(\O)c3ccccc3)C(=O)C(=O)N2CO)cc1` (stereo unspecified), the z-score is -0.38.
As for `Cc1cccc(C(=O)Nc2ccc(-c3nc4cc(C(C)(C)C)ccc4o3)cc2)c1`, the z-score is -0.77.
For the compound `CC(C)c1ccc(NS(=O)(=O)c2ccc3[nH]cc(C(=O)NC4CCCC4)c(=O)c3c2)cc1`, the z-score was -2.24.
As to `COC(=O)Cn1c(=O)n(-c2ccccc2)c(=O)n1CC(=O)OC`, the z-score was 1.19.
In the case of `CCN(CC)C(=O)C1c2cc(OC)c(OC)cc2C(=O)N(C)C1c1ccc(SC)cc1` (stereo unspecified) it was 0.35.
As to `Cc1ccccc1NC(=O)CC1Sc2ccccc2NC1=O` (stereo unspecified), the z-score is -0.07.
For the compound `O=C(CSc1nc2c([nH]c3ccccc32)c(=O)n1-c1cccc(Cl)c1)Nc1nccs1`, the z-score is -1.08.
With `Cc1c(C(=O)Nc2cccc(Cl)c2)oc2ccc(S(=O)(=O)N3CCOCC3)cc12`, the z-score was -0.46.
For `COc1ccc(OC)c2[nH]c(=O)c(CCNC(=O)c3ccccc3I)cc12`, the z-score is -0.19.
Consider `CCC(=O)Nc1cccc(-c2nc3ncccc3o2)c1`, for which the z-score was 0.77.
In the case of `CC(=O)Nc1cc(C(=O)N(C)CCC#N)ccc1Sc1ccc(Cl)cc1` it was -1.08; in that of `Cc1cccc(NC(=O)c2ccc(F)c(S(=O)(=O)N3CC(C)CC(C)C3)c2)c1` (stereo unspecified), -0.97.
